Test results taken from PubChem BioAssay (NCATS).
Records with an inconclusive call do not appear. Calls of active or inactive are those of the source. Unless noted, calls follow the shape of the dose curve; as a rule, active = well fitted curve in the direction sought with a large enough effect; inconclusive = small, poorly fitted or top-dose-only effect, or another doubt; inactive = no such curve, though single readings can be large; an effect the other way counts as inactive or inconclusive.

Experiments:
[1] = target: Ubiquitin carboxyl-terminal hydrolase 2 (Homo sapiens) (UniProt O75604); assay: qHTS Validation Assay for Inhibitors of Ubiquitin-specific Protease USP2a Using CHOP2 as the Reporter (AID 463106)
Chain of Ubiquitin carboxyl-terminal hydrolase 2 (Homo sapiens) (O75604 whole entry, looked up): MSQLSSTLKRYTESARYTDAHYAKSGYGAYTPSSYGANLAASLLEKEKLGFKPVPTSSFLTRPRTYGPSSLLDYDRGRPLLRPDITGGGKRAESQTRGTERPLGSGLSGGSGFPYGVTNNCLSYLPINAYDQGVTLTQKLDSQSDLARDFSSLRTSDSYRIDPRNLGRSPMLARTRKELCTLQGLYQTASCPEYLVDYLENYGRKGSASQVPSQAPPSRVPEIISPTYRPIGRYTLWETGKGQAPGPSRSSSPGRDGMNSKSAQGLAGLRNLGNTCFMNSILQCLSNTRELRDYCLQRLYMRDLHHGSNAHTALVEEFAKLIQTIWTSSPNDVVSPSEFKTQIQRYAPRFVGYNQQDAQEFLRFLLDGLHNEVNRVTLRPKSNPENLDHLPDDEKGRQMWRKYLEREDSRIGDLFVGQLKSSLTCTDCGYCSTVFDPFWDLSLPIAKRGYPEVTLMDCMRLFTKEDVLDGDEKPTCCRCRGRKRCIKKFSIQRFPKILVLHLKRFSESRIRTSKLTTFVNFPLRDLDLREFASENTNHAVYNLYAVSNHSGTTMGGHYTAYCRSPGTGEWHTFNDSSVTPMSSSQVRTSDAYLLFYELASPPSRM
Outline: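 USP2 core (10nM final) was preincubated with compound for 30min at RT in 20mM Tris-HCl pH 8.0, 2mM CaCl2, 2mM beta-mercaptoethanol, 0.05% CHAPS. Ub-CHOP2 and reporter substrate (25nM each) were added, and fluorescence (Ex 485/Em 531nm) was read after 60min.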

[2] = target: DNA polymerase III PolC-type (Bacillus subtilis (strain 168)) (UniProt P13267); assay: qHTS Validation Assay for the Inhibitors of DNA Replication in Gram-Positive Bacteria (AID 485295);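 also: reconstituted holoenzyme with PolC plus beta clamp SSB and primase; PicoGreen fluorescence of double-stranded DNA made on primed circular M13 template; series mostly up to about 57 µM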
Chain of DNA polymerase III PolC-type (Bacillus subtilis (strain 168)) (P13267 whole entry, looked up): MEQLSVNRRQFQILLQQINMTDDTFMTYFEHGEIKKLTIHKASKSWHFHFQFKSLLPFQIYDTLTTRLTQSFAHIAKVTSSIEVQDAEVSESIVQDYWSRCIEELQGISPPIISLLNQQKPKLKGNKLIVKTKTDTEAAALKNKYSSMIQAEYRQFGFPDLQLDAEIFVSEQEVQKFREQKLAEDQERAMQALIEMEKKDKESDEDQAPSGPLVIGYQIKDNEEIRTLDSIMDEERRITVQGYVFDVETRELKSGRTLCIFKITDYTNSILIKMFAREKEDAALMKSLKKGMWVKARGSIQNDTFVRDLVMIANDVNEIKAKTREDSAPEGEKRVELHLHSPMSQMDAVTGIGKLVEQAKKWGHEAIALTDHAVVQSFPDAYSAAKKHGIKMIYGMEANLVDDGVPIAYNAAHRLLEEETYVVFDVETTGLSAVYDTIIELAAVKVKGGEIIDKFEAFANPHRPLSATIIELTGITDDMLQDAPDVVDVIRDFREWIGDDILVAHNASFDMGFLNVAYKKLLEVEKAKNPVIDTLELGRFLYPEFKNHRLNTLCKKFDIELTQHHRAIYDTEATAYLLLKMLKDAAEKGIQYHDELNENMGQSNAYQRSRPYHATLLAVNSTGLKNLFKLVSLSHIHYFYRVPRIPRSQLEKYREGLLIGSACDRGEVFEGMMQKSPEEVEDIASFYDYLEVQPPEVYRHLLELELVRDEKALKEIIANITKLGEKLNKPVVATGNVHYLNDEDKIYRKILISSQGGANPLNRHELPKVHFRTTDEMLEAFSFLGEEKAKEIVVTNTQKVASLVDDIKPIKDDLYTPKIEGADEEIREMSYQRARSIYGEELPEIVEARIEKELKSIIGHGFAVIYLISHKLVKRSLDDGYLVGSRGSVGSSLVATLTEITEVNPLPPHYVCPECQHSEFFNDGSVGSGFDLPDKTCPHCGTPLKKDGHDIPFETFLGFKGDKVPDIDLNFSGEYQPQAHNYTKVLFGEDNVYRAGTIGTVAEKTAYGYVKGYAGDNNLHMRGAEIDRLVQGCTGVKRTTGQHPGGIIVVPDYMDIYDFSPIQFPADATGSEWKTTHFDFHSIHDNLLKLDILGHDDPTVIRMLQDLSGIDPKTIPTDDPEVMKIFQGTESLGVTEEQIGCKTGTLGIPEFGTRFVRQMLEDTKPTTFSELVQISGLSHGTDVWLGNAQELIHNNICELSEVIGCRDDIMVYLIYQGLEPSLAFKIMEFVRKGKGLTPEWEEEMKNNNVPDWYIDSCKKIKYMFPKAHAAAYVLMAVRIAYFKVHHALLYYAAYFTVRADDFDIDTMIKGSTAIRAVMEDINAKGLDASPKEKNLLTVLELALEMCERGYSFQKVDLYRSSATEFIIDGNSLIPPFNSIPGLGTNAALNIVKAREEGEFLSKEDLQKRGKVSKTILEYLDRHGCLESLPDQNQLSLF
Outline: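 Double-stranded DNA product detected by PicoGreen fluorescence after EDTA quench. Compound incubated with B. subtilis holoenzyme (PolC, beta subunit, SSB, primase) before substrate addition; primed replication of M13Gori with dNTPs and NTPs at room temperature; DMSO defines 0% inhibition.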

[3] = target: Tumor susceptibility gene 101 protein (Homo sapiens) (UniProt Q99816); assay: qHTS Validation Assay for Iinhibitors of HIV-1 Budding by Blocking the Interaction of PTAP/TSG101 (AID 485342; calls by dose curve)
Chain of Tumor susceptibility gene 101 protein (Homo sapiens) (Q99816 whole entry, looked up, the tested form may be a part): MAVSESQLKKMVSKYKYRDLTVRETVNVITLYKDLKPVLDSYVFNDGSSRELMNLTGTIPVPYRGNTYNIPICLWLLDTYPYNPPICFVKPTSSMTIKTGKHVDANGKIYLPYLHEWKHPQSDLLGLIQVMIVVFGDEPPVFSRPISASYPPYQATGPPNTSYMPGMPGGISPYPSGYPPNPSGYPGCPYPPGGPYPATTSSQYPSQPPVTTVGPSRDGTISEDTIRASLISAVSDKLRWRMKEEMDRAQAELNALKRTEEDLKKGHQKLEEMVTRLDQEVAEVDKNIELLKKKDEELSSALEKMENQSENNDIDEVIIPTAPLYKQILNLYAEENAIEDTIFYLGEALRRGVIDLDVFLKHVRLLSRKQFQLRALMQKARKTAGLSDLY
Outline: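 Fluorescence polarization of 50 nM FITC-PTAP peptide bound to 10 uM Tsg101 binding domain was read after 20 min room-temperature incubation with compounds, in 10 mM HEPES pH 7.5, 0.15 M NaCl, 0.01% Tween 20.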

[4] = qHTS Validation Assay to Find Inhibitors of Chronic Active B-Cell Receptor Signaling (AID 485345; active = well fitted curve in the direction sought with a large enough effect in the main read-out, with a control signal flat, not every such curve was filed as active)
Outline: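 TMD8 ABC-DLBCL cells with dox-inducible green luciferase–IκBα fusion and red native luciferase; compounds 46 uM–3 nM, 4 h at 37C with doxycycline in 0.5% FBS IMDM. Green/red ratio normalized to basal and 10 uM MG-132.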

[5] = target: Beta-2 adrenergic receptor (Homo sapiens) (UniProt P07550); assay: qHTS validation assay of beta-arrestin-biased ligands of beta2-adrenergic receptor (AID 485366)
Chain of Beta-2 adrenergic receptor (Homo sapiens) (P07550 whole entry, looked up): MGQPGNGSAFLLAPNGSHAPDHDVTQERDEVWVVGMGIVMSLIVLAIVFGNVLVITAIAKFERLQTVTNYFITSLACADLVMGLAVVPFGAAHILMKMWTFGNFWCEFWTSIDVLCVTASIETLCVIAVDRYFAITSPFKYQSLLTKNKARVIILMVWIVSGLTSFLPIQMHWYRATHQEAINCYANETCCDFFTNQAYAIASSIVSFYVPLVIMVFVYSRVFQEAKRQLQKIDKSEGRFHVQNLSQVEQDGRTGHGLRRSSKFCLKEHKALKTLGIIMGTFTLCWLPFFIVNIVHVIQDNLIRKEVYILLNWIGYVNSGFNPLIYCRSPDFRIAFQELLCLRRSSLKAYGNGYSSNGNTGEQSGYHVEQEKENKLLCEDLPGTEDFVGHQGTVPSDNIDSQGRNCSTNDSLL
Outline: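 Arrestin-recruitment (Tango) reporter: ligand-bound beta2-AR recruits beta-arrestin, releasing tTA, which upregulates luciferase. Titrations of up to 46 microM incubated 18 hr at 37 degrees C before luminescent readout.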

[6] = Quantitative high throughput screen for delayed death inhibitors of the malarial parasite plastid, 48 hour incubation (AID 488752); also: nearly all actives have a fitted effect of over 65% in size; also: potency is read from the fitted curve at half-maximal effect
Outline: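 Readout is firefly luciferase luminescence from a reporter integrated into the parasite genome, with lower signal taken as inhibited growth. Infected red cells (0.1% parasitemia, 2% hematocrit final) are cultured with compound for one 48 h cycle at 37 C.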

[7] = target: Thioredoxin reductase 1, cytoplasmic (Rattus norvegicus) (UniProt O89049); assay: qHTS Assay for Substrates of Mammalian Selenoprotein Thioredoxin Reductase 1 (TrxR1) (AID 488772);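 also: NADPH fluorescence in the first read after selenite addition and not the 8 min delta; series mostly up to about 57 µM; a drop in NADPH fluorescence below the no-compound background marks a TrxR1 substrate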
Chain of Thioredoxin reductase 1, cytoplasmic (Rattus norvegicus) (O89049 whole entry, looked up): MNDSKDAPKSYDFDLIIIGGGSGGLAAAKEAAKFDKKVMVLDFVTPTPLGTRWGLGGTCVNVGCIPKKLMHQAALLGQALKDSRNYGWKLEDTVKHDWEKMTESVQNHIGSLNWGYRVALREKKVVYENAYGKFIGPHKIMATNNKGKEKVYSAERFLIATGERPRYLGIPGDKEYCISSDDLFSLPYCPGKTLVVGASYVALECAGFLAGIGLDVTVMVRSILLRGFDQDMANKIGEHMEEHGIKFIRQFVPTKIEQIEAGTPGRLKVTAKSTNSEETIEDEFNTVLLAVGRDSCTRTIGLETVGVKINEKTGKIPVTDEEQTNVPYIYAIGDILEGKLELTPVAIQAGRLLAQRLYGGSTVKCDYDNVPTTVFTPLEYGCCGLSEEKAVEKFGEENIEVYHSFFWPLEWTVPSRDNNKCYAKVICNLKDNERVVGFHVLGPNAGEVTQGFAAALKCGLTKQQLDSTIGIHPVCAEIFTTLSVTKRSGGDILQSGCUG
Outline: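 Quantitative HTS in Tris-HCl buffer at pH 7.5 with EDTA and Tween-20, using rat TrxR1, 400 uM NADPH and 400 uM selenite (final). A fall in initial NADPH fluorescence relative to background marked substrate behaviour.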

[8] = target: Thioredoxin reductase 1, cytoplasmic (Rattus norvegicus) (UniProt O89049); assay: qHTS Assay for Inhibitors of Mammalian Selenoprotein Thioredoxin Reductase 1 (TrxR1) (AID 488773);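 also: drop in NADPH fluorescence over an 8 min run after selenite addition; series mostly up to about 57 µM; nearly all actives have a fitted effect of over 40% in size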
Outline: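 Steps: enzyme (90 nM) plus NADPH (400 uM final), 5 min at ~22 deg C; compound added, 15 min; selenite (400 uM final) added; fluorescence followed for 8 min. Concentration-response curves derived from the normalized delta values.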

[9] = target: M-phase phosphoprotein 8 (Homo sapiens) (UniProt Q99549); assay: qHTS Validation Assay for Inhibitors for MPP8 Chromodomain Interactions with Methylated Histone Tails (AID 488949); also: nearly all actives have a fitted effect of over 55% in size; also: potency is read from the fitted curve at half-maximal effect
Chain of M-phase phosphoprotein 8 (Homo sapiens) (Q99549 whole entry, looked up): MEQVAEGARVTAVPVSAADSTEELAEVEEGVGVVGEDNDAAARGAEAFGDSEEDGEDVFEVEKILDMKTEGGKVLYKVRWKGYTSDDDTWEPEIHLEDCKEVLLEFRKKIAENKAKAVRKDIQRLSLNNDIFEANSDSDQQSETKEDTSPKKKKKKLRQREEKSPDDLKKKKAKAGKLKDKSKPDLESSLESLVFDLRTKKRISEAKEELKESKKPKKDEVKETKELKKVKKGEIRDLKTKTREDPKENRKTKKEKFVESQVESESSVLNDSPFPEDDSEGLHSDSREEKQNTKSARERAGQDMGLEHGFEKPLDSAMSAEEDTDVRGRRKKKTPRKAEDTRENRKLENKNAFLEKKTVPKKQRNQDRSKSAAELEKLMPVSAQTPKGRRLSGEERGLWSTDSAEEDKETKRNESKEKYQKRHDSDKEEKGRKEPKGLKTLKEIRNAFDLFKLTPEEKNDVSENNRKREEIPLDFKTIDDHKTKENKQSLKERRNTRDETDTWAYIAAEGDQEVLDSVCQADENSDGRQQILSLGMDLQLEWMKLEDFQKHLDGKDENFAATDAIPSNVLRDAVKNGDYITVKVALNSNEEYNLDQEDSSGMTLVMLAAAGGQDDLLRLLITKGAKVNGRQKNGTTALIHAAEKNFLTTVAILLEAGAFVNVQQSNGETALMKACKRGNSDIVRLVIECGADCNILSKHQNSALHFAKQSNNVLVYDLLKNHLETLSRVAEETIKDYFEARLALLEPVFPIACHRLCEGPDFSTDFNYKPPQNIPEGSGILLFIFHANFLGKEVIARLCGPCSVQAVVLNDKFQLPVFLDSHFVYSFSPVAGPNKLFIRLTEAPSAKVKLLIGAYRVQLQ
Outline: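 AlphaScreen proximity signal from streptavidin donor and Ni-chelate acceptor beads (10 ug/mL each) reported binding of MPP8 to trimethyl-K9 H3(1-18) peptide, both at 50 nM. The complex formed 30 min before a 30 min compound exposure at room temperature, in PBS pH 7.4.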

[10] = target: ATP-dependent 6-phosphofructokinase (Trypanosoma brucei brucei) (UniProt O15648); assay: qHTS Validation Assay to Find Inhibitors of T. brucei phosphofructokinase (AID 485368); details: outcome: dose series up to 57.5 µM
Chain of ATP-dependent 6-phosphofructokinase (Trypanosoma brucei brucei) (O15648 whole entry, looked up): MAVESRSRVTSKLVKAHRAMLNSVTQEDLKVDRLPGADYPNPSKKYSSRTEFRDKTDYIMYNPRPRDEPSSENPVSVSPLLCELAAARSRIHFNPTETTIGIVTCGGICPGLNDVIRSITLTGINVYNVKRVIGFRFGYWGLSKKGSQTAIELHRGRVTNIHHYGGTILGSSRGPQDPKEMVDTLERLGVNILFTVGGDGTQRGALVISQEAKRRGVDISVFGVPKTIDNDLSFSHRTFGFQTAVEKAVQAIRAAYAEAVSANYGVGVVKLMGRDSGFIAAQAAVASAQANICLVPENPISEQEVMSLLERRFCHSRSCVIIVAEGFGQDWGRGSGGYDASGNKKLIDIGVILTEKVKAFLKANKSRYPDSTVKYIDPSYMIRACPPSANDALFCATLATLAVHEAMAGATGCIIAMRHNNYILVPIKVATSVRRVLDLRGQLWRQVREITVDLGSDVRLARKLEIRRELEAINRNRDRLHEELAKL
Outline: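 Steps: substrate mix (0.5 mM F6P, 0.1 mM ATP, MgCl2, TEA pH 8.0); compound; 1.25 nM T. brucei PFK; 45 min RT; ATP depletion 10 min; ADP-to-ATP detection 10 min; luminescence read; curve fitting and classification.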

Measured: Potency

CC(C)(C)NCC(O)c1ccccc1Cl (stereo not given)
not listed: [10]
inactive: all other assays above

C[C@]12CCC(=O)C=C1CC[C@@H]1[C@@H]2CC[C@]2(C)C(=O)CC[C@@H]12
inactive: [6] | [9]

NCCc1ccc(O)cc1
inactive: all assays above

CN1C(=O)CCS(=O)(=O)C1c1ccc(Cl)cc1 (stereo not given)
inactive: all assays above

CC(C)N(CCC(C(N)=O)(c1ccccc1)c1ccccn1)C(C)C (stereo not given)
inactive: all assays above

Cc1ncsc1CCCl
not listed: [6]
inactive: all other assays above

CC(C)c1cccc(C(C)C)c1O
inactive: all assays above

O=C(O)CCCc1ccc(N(CCCl)CCCl)cc1
not listed: [4] | [8] | [10]
inactive: all other assays above

CC(=O)N1CCN(c2ccc(OC[C@H]3CO[C@](Cn4ccnc4)(c4ccc(Cl)cc4Cl)O3)cc2)CC1
active: [6] 8.28 µM | [9] 39.8 µM

CCCCC/C=C\C/C=C\C/C=C\C/C=C\CCCC(=O)NCC(=O)O
not listed: [1] | [8] | [10]
inactive: all other assays above

CC(NC(C)(C)C)C(=O)c1cccc(Cl)c1 (stereo not given)
not listed: [10]
inactive: all other assays above

O=P1(N(CCCl)CCCl)NCCCO1 (stereo not given)
inactive: all assays above

CN=C(NC#N)NCCSCc1nc[nH]c1C
inactive: [9]

C=C(C)[C@H]1CN[C@H](C(=O)O)[C@H]1CC(=O)O
not listed: [10]
inactive: all other assays above

Cc1nnc(SCC2=C(C(=O)O)N3C(=O)[C@@H](NC(=O)Cn4cnnn4)[C@H]3SC2)s1
inactive: [9]

CCC1(c2ccc(N)cc2)CCC(=O)NC1=O (stereo not given)
inactive: all assays above

CN(C)C(=O)Oc1ccc[n+](C)c1
inactive: [9]

O=c1[nH]oc2c1CCNC2
inactive: all assays above

O=C(CCCN1CCC2(CC1)C(=O)NCN2c1ccccc1)c1ccc(F)cc1
not listed: [4] | [6]
inactive: all other assays above

COc1ccc2c(c1OC)C(=O)O[C@H]2[C@@H]1c2cc3c(cc2CCN1C)OCO3
not listed: [4]
inactive: all other assays above

CC[N+](CC)(CC)CCOc1cccc(OCC[N+](CC)(CC)CC)c1OCC[N+](CC)(CC)CC
active: [9] 13.4 µM
